From PubChem BioAssay
D1 antagonist: human D1 dopamine receptor antagonism; P21728; HEK293 TREx D1 cells, calcium flux, dopamine EC80; stronger effect = lower value; activity change, negative = inhibition, % at 10 µM; actives 3.2% (n = 360,000); AID 504652; in the data active = activity change below about -30%; also: % is scaled to controls: 0 for no effect and ±100 for the full control effect
Target sequence (P21728 whole entry, looked up): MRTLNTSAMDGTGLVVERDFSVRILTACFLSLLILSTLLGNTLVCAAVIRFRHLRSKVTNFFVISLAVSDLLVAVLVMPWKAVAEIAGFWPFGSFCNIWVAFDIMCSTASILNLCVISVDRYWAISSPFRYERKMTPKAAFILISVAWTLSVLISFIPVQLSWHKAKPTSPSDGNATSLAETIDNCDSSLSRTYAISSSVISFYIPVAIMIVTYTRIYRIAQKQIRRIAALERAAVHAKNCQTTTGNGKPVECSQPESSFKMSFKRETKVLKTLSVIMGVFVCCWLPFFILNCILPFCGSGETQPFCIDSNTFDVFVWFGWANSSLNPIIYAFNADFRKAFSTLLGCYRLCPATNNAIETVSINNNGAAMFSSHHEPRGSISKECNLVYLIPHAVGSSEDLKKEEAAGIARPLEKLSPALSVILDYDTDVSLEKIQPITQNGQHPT
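After overnight tetracycline induction at 30 C, force-coupled D1 HEK293 cells took up a no-wash calcium dye at room temperature. Compounds were added and monitored 180 s, and the response to EC80 dopamine was then recorded.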
D1 potentiator: human D1 dopamine receptor positive modulation | P21728 | actives 0.036% (n = 360,000) | AID 504651 | potentiation, % at 10 µM | HEK293 TREx D1 cells, calcium flux, dopamine EC20 potentiation; in the data active = potentiation above about 30%; also: 0% is about no effect
TRHR PAM: allosterically enhances the human TRH receptor; actives 0.66% (n = 360,000); AID 493056; enhancement, % at 2 µM; TRHR cells, fluo-8 calcium fluorescence, EC20 TRH enhancement; P34981; in the data active = enhancement above about 30%; also: 0% is about no effect
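TRHR-expressing cells loaded with fluo-8 calcium dye were read kinetically (ex 480/em 530) during compound addition, then stimulated with an EC20 of TRH (10 nM final). Enhancement of the Gq-mediated intracellular calcium response was scored.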
D1 agonist: activates the human D1 dopamine receptor; HEK293 T-REx D1 cells, calcium flux, agonist mode; activation, % at 2 µM; actives 1% (n = 360,000); P21728; also: 0% is about no effect
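Agonism was scored from calcium flux recorded over 180 s (1 read/s) after pintool compound addition, following a 10-cycle baseline. Cells were inducible force-coupled HEK293 TREx D1, plated overnight at 30 C and loaded with no-wash calcium dye.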
TRHR agonist: activates the human TRH receptor; AID 493084; actives 0.18% (n = 360,000); TRHR cells, calcium flux fluo-8, FDSS agonist mode; activation, % at 2 µM; P34981; also: 0% is about no effect
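Read-out: compound-evoked intracellular calcium rise in TRHR cells, fluo-8 dye, kinetic FDSS fluorescence at 1 s/cycle following a 10-cycle baseline. Cells cultured overnight before dye loading (30 min–1.5 h, RT).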
Numbers without * were called inactive; · = no result given; ! = a repeat was not active. Sampled rows, rich in hits. Any-hit rate of the full collection: about 4.7%. Rule as the data show it, unless noted: active = activation above about 30%; inactive = the rest.

SMILES | D1 antagonist | D1 potentiator | TRHR PAM | D1 agonist | TRHR agonist
COc1cccc(Cn2nnc(C(=O)NCc3ccc(F)cc3)c2N)c1 | -50.5* | -6.0 | 4.2 | 0.8 | 0.0
COc1cccc(NS(=O)(=O)c2cc(-c3cnc(C4CC4)o3)ccc2C)c1 | -11.6 | 0.3 | 4.5 | -1.4 | -0.6
O=C(CSc1nnc(CNC(=O)c2c(F)cccc2Cl)o1)Nc1ccc2c(c1)OCO2 | -13.9 | 0.1 | 15.1 | 2.3 | 0.5
COc1cc(C(=O)NCc2ccccc2)ccc1OC(F)F | -16.7 | 5.8 | 3.8 | 2.7 | -1.0
CN(C)c1ccc(/C=C/C(O)=C2/C(=O)N(C)C3(C)CC2c2ccccc2O3)cc1 (configuration not stated) | -24.4 | -5.0 | -5.7 | 68.8* | 32.0*
CC(C)c1ccc(S(=O)(=O)/N=C2\C=C(NS(=O)(=O)c3ccccc3)C(=O)c3ccccc32)cc1 | -19.3 | -6.5 | 21.1 | 2.4 | -1.3
Cc1ccc(CN2CCN(C3CCN(C(=O)c4ccc(C)cc4)CC3)C(=O)C2=O)cc1 | 4.3 | -1.4 | 21.7 | 1.6 | 0.2
N#CC1=C(N)C(C#N)(C#N)C(c2cccnc2)C2CCCC=C12 (configuration not stated) | -30.5* | -2.8 | 0.2 | 4.3 | 1.8
CCOc1cc(C=O)ccc1OCCSc1ccc(Cl)cc1 | -37.2* | -1.1 | 5.2 | 3.6 | 0.3
CC(C)Oc1ccccc1NC(=O)CSc1nc2ccccc2c(=O)n1C | -0.9 | -7.5 | 2.6 | 4.9 | -0.9
O=C(NCc1ccco1)C1CCN(C(=O)c2cc3sccc3n2Cc2ccc(Cl)cc2)CC1 | 4.5 | -1.4 | -4.5 | 5.2 | 0.6
COc1ccc2oc(C(=O)NCCN3CCOCC3)c(C)c2c1OC | 20.1 | -1.0 | 34.0* | 0.1 | 1.0
Cc1noc(C)c1S(=O)(=O)Nc1ccc(C(=O)N2CCN(c3ccc(Cl)cc3)CC2)cc1 | -36.0* | -7.2 | -0.6 | 20.3 | 0.2
CCc1nc(N2CCC3(CC2)OCCO3)c2nnn(Cc3ccccc3)c2n1 | -10.7 | 2.2 | 37.1* | 2.3 | 0.6
COc1ccc(CCNC(=O)CN2C(=O)COc3ccc(S(=O)(=O)N4CCCC4)cc32)c(OC)c1 | -85.6*! | -0.1 | 4.5 | 3.6 | -0.7
O=C1c2ccccc2C(=O)N1CC(O)COc1ccc(Cl)cc1 (configuration not stated) | -30.5* | -10.2 | 10.1 | -0.3 | -0.7
C/C(=N\NC(=O)c1ccncc1)c1cc2ccccc2oc1=O | -34.2* | 2.5 | -0.9 | 4.2 | 0.3
CCc1ccc(NC(=O)CC2C(=O)OCCN2CC)cc1 (configuration not stated) | -74.6* | -5.3 | 8.2 | -0.6 | 1.4
CCOc1ccc(CNCc2c(C(=O)O)n(Cc3ccccc3C)c3cc(OC)ccc23)cc1OC | 1.5 | -7.3 | 3.8 | 28.7 | -2.3
S=c1[nH]nc(-c2ccc3ccccc3n2)n1-c1cc(Cl)cc(Cl)c1 | -25.7 | -11.3 | -1.6 | 41.4* | -0.9
CCOc1ccc(Cn2nnc(C(=O)NCCc3ccc(Cl)cc3)c2N)cc1 | -36.9* | · | -3.0 | 0.9 | 0.0
CC(C)(C)n1c(O)c2ccc(C(=O)N=NC(=O)c3ccccc3)cc2c1O | -31.0* | -0.4 | 1.8 | 9.4 | -0.6
CCOc1ccc2noc3c2c1C(=O)c1ccccc1-3 | -23.5 | 1.8 | 0.7 | 97.7* | 45.9*
Cc1ccc2nc(NS(=O)(=O)c3ccc(Cl)cc3)c(Nc3ccc(C(=O)O)cc3)nc2c1 | -8.5 | -1.1 | 1.5 | 10.9 | -0.5
Cc1ccc(F)cc1NCC(=O)Nc1ccc(Br)cc1 | 4.1 | -2.8 | 0.3 | 0.6 | -0.4
SMILES | D1 antagonist | D1 potentiator | TRHR PAM | D1 agonist | TRHR agonist
Cc1ccccc1N1CC(c2nc3ccccc3n2Cc2ccc(Br)cc2)CC1=O (configuration not stated) | 1.2 | 0.1 | -2.4 | 3.7 | 0.3
COc1cc(NC(=O)c2n[nH]c(=O)c3ccccc23)cc(OC)c1 | -7.8 | 2.1 | 34.7* | 1.1 | 0.3
CCN(c1ccccc1)S(=O)(=O)c1ccc(Cl)c(NC(=O)COC(=O)c2ccc(O)cc2)c1 | -3.9 | -4.0 | -0.5 | 7.9 | 0.3
CC1CC(C)CN(c2ccc([N+](=O)[O-])nc2)C1 (configuration not stated) | -9.3 | -0.1 | 1.9 | 0.4 | -0.9
O=C(CS(=O)(=O)Cc1ccccc1)N1CCN(c2cccc(C(F)(F)F)c2)CC1 | -33.4* | -1.7 | -7.2 | 12.5 | 0.5
Cc1ccc(NC(=O)COc2ccc(CCO)cc2-n2nc3ccccc3n2)cc1C | -71.7* | -8.8 | -2.8 | 4.9 | 0.6
CCN(Cc1ccccc1)C(=O)c1ccc(C(=O)N(CC)Cc2ccccc2)cc1 | -62.0* | 0.8 | -5.5 | 3.6 | -0.3
COC(=O)c1ccccc1OC(=O)c1cc[n+]([O-])cc1 | 9.2 | 30.8* | 4.4 | 6.7 | 0.1
CCOc1ccc(N(C)S(=O)(=O)c2ccc(C)c(C(=O)NCCc3ccc(OC)cc3)c2)cc1 | -20.7 | -5.2 | -11.7 | -0.1 | 0.6
Cc1cc(NS(=O)(=O)c2ccccc2)c(C)c(Cl)c1O | -23.2 | -3.7 | -5.6 | 43.9* | 4.5
Cc1ccc2c(c1)C(c1ccccc1)N(C(=O)c1ccc(S(=O)(=O)N3CCCCC3)cc1)CC(=O)N2 (configuration not stated) | -48.0* | -1.6 | -0.4 | 4.6 | -0.1
CCOC(=O)c1sc2ccccc2c1S(=O)(=O)Nc1c(C)cccc1C | -9.6 | -5.4 | 0.9 | 1.4 | 0.0
CCCCN(CC)CCNC(=O)C1CCN(c2nnc(C)c3c(C)n(-c4ccc(C)cc4)nc23)CC1 | 1.3 | -0.8 | 3.0 | 1.3 | -0.4
COc1ccccc1NS(=O)(=O)c1ccc(C(=O)NCc2ccncc2)cc1 | -26.3 | 5.8 | 3.4 | -0.8 | 0.0
COc1cc(/C=C(\C#N)C(=O)N2CCOCC2)cc(Br)c1O | -6.2 | 1.5 | -1.6 | 6.5 | 1.2
CCCN1C(=O)/C(=C\C=C2/Sc3ccccc3N2CCO)SC1=S | 2.3 | -5.4 | -2.3 | 30.2* | 13.9
CCN(C(=O)COC(=O)Cc1coc2cc(C)ccc12)c1c(N)n(Cc2ccccc2)c(=O)[nH]c1=O | 8.1 | · | -1.1 | 2.3 | 0.1
COc1ccccc1NC(=S)N(Cc1cccs1)C1CCCC1 | -3.9 | -0.8 | 2.7 | -0.3 | -0.4
FC(F)(F)c1cccc(-c2nc3nc(Cl)c(Cl)nc3[nH]2)c1 | -35.2* | -7.7 | -14.5 | 32.9* | 6.9
CC(C)(C)OC(=O)N1CCC(c2c(C(=O)N3CCCCC3)cnn2-c2ccccc2Cl)CC1 | 1.1 | 1.8 | 5.8 | 2.2 | 0.2
COc1cccc(-c2nc(NCc3ccccc3)c3ccccc3n2)c1O | 5.2 | -8.3 | 2.0 | 6.4 | -0.9
Cc1ccc(C)c(S(=O)(=O)Nc2ccc(C(=O)NCCCN3CCOCC3)cc2)c1 | 10.9 | 4.5 | 1.0 | 1.5 | 0.0
COc1cccc(/C=C/C(=O)NNC(=O)c2ccncc2)c1OC | -38.6* | -2.5 | -0.6 | 100.1* | 0.1
CC1CCCCN1C(=O)Cn1c(=O)n(CCC(=O)NCc2ccco2)c(=O)c2sccc21 (configuration not stated) | -0.2 | -0.8 | 35.1* | 0.2 | 0.3
O=C(Cc1coc2cc3c(cc12)CCC3)NC1CCCCCCC1 | -50.9* | 1.1 | 7.5 | 5.4 | 0.6
